D3 ag: agonists of human D3 dopamine receptor; D3R DiscoveRx beta-arrestin cells, luminescence, 90 min; 410,000 compounds, 0.58% hits; max activation, %; P35462; in the data active = max activation above about 30%; also: 0% is about no effect
Target sequence (P35462 whole entry, looked up): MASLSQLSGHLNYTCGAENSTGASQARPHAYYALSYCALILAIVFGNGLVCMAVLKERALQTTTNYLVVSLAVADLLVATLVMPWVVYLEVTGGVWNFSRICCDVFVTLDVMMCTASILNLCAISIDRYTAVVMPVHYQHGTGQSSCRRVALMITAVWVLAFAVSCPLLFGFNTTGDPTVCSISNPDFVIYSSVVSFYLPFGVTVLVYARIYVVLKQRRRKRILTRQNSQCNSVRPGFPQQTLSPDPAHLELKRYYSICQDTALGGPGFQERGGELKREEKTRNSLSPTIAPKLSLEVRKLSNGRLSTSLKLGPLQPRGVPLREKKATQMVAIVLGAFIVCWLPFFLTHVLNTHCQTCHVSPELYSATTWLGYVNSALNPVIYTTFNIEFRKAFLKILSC
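Agonist-mode cell screen: cells plated at 1500/well and incubated overnight at 37 °C, then exposed to library compounds for 90 min at 37 °C. Detection reagent was added for 30–60 min at room temperature, and luminescence was read.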
Integrin act MD: activates integrin-mediated alleviation for muscular dystrophy; alpha7betagal myoblasts, beta-gal FDG fluorescence, 48 h; Potency, µM (top dose mostly 38.3 µM), for the others: at the top dose activation, hits mostly activators; 350,000 compounds, 0.064% hits; active = well fitted activation curve with a large enough effect; inconclusive = small, poorly fitted or top-dose-only effect; inactive = no such curve, though single readings can be large or run the other way;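 also: potency is read from the fitted curve at half-maximal effect; 100% = response of the positive control SU9516; nearly all actives have a fitted effect of over 60% in size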
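alpha7betagal+/- myoblasts (passage 13, 250/well) treated 48 h at 37C with compounds at 1:260 dilution of DMSO stock. Lysed, then beta-galactosidase activity read as FDG fluorescence (ex 480/em 540) after 30 min, with pre-read for autofluorescence.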
D3 antag: D3 dopamine receptor (human) antagonism | P35462 | D3R cells, DiscoveRx beta-arrestin luminescence, antagonist mode; stronger effect = lower value | max response, negative = inhibition, % | 360,000 compounds, 2.5% hits; in the data active = max response below about -50%; inconclusive = no clear call, values can overlap the other calls; also: % is scaled to controls: 0 for no effect and ±100 for the full control effect
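Cells plated overnight at 1500 cells/well, then exposed to library compounds with dopamine controls for 90 minutes at 37 degrees C. DiscoveRx reagent added for 30–60 minutes at room temperature; luminescence read, quantitative HTS format.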
The depositor's hits bear a star. In the library only some 2.9% were active in any assay of this set; here they are far more common.

For O=C(Nc1cccc2ccccc12)c1ccc([N+](=O)[O-])s1 the results were D3 ag -1, Integrin act MD -62% and D3 antag -26.
For COc1cc(OC)cc(C(=O)N2CCN(C3CCN(Cc4ccccc4)CC3)CC2)c1 the results were D3 ag -6, Integrin act MD -21% and D3 antag -62*.
`O=C(O)CSc1nnc(Cc2ccccc2)n1-c1ccccc1` gave D3 ag -7, Integrin act MD inconclusive and D3 antag -27.
`Cc1ccc2c(c1)c(=O)c1ccccc1n2CCCC(=O)Nc1cc(Cl)ccc1C` gave D3 ag 14.
`CN(C)C(=S)NC(=O)c1cccc(Cl)c1` gave D3 ag -7, Integrin act MD -68% and D3 antag -15.
`Cc1ccc(/C=C(\C#N)C(=O)Nc2c(C)cccc2C)s1` gave D3 ag -10, Integrin act MD 0% and D3 antag -80*.
Screening O=S(=O)(Nc1nc(-c2sccc2Cl)cs1)c1cc(Cl)ccc1Cl returned D3 ag -11, Integrin act MD -13% and D3 antag -86*.
O=C(CCC(=O)c1cccs1)NCc1cccc(C(F)(F)F)c1 was read as D3 ag -13, Integrin act MD 18% and D3 antag -1.
Cc1ccccc1CC(=O)Nc1ccc(S(=O)(=O)N2CCOCC2)cc1 was read as D3 ag 6, Integrin act MD 20% and D3 antag 7.
`CC(C)(C)C(=O)c1c(N)[nH]c(C(=O)c2ccccc2)c1-c1ccccc1Br` gave D3 ag -5 and D3 antag -13.
Cc1ccccc1C(=O)NNC(=O)/C=C\C(=O)O was read as D3 ag -4, Integrin act MD inconclusive and D3 antag -21.
Screening CCn1c(SCC(=O)N/N=C/C=C/c2ccco2)nnc1-c1ccc(OC)cc1 returned D3 ag -7, Integrin act MD -2% and D3 antag -6.
Screening CCn1c(C)cs/c1=N\C(=S)Nc1ccccc1C returned D3 ag -4, Integrin act MD -16% and D3 antag 0.
For c1ccc2c(c1)NC(CN1CCOCC1)CO2 (stereo unspecified) the results were D3 ag -4, Integrin act MD 26% and D3 antag 8.
Screening COc1cc(-c2cc(C(=O)Nc3c(Cl)cc(Cl)cc3Cl)c3ccccc3n2)cc(OC)c1OC returned D3 ag 16, Integrin act MD -6% and D3 antag 71.
For COc1ccc(Cl)cc1C=CC=NNS(=O)(=O)c1ccc(C)cc1 the results were D3 ag -24, Integrin act MD -15% and D3 antag -88*.
For Cc1cccc(CN2CCOCCS2(=O)=O)c1 the results were D3 ag -20, Integrin act MD 21% and D3 antag 0.
For CC(=O)OCC1OC(Nc2cccc(C)c2)C(OC(C)=O)C(OC(C)=O)C1OC(C)=O (stereo unspecified) the results were D3 ag 6, Integrin act MD -11% and D3 antag -3.
Screening COc1ccccc1C(=O)NCCCNC(=O)c1ccccn1 returned D3 ag -8, Integrin act MD 40% and D3 antag -24.
CN1CC(=O)N2C(c3ccc(Cl)cc3)c3[nH]c4ccccc4c3C[C@H]2C1=O (stereo partly specified) was read as D3 ag 2, Integrin act MD -76% and D3 antag 4.
`O=C(N/N=C/c1cc(Br)ccc1O)c1ccccc1Cl` gave D3 ag 3, Integrin act MD -22% and D3 antag 19.
`Cc1cc(S(=O)(=O)N2CCOCC2)ccc1OCC(=O)N1CCC(C(N)=O)CC1` gave D3 ag -4, Integrin act MD 14% and D3 antag 8.
`C=CCc1ccccc1OCCCCN1CCCC1` gave D3 ag -12, Integrin act MD -43% and D3 antag -83*.
For CC(C)Oc1cc2ccccc2cc1CNC[C@H]1O[C@@H](n2cnc3c(N)ncnc32)[C@H](O)[C@@H]1O the results were D3 ag 12, Integrin act MD 0% and D3 antag 29.
For Cc1cccc(NC(=O)Cn2cnc3sc(C)c(S(=O)(=O)N4CCC(C)CC4)c3c2=O)n1 the results were D3 ag 35*, Integrin act MD 3% and D3 antag 49.
For CN(CCOc1ccccc1)CC(O)COCc1ccccc1F (stereo unspecified) the results were D3 ag -5, Integrin act MD -10% and D3 antag inconclusive.
Screening CN1CCc2c(sc(/N=C/c3c[nH]c4ccccc34)c2C(N)=O)C1 returned D3 ag -21, Integrin act MD 0% and D3 antag -52*.
Screening CC(C)(CO)NCc1ccccc1OCC(=O)Nc1ccccc1 returned D3 ag -12, Integrin act MD -4% and D3 antag -28.
For CC1CCN(S(=O)(=O)c2cn(CC(=O)Nc3ccc(F)c(Cl)c3)c(=O)c3ccccc23)CC1 the results were D3 ag 5.
`CNC[C@@H](C)NC[C@@H](Cc1ccccc1)NCCc1ccccc1` gave D3 ag -3, Integrin act MD -36% and D3 antag -86*.
Screening COc1cc(C=Nc2cccc(C)c2)c(O)c([N+](=O)[O-])c1 returned D3 ag -30, Integrin act MD inconclusive and D3 antag -92*.
Screening COc1ccc(CN(C)CCc2ccccn2)cc1OC returned D3 ag -4, Integrin act MD -12% and D3 antag -76*.
O=C(CNS(=O)(=O)c1c(F)cccc1F)NC1CCCc2ccccc21 (stereo unspecified) was read as D3 ag -11, Integrin act MD 17% and D3 antag 0.
CC(=O)Nc1ccccc1OCC(=O)c1ccc2c(c1)OCO2 was read as D3 ag 47*, Integrin act MD 0% and D3 antag 13.
For Cc1cc(NC(=O)N2CCC(CN3CCCCCC3)CC2)ccc1Br the results were D3 ag -4.
`CN(C)CCOCCOc1ccccc1-c1ccccc1` gave D3 ag -25, Integrin act MD -31% and D3 antag -69*.
For Cc1cccc(CN2CCCC(C(=O)N3CCc4ccccc4C3)C2)c1 (stereo unspecified) the results were D3 ag 1, Integrin act MD inconclusive and D3 antag 45.
For C=CCc1cc(OC)ccc1OCCN(C)Cc1ccccc1 the results were D3 ag -26, Integrin act MD -14% and D3 antag -59*.
Screening COc1ccc(CNC(=O)c2ccc3c(c2)CCN3S(=O)(=O)c2ccccc2)cc1 returned D3 ag 1.
`COc1ccc(Cl)cc1NS(=O)(=O)c1cccc(C(=O)NCC(c2ccco2)N(C)C)c1` (stereo unspecified) gave D3 ag -13, Integrin act MD -1% and D3 antag -82*.
